Measurements: PubChem BioAssay AID493208 (National Center for Advancing Translational Sciences (NCATS), 2011)
Among all 44,000 compounds or so, about 340 (0.77%) were called active. About 5% were inconclusive and are not listed. Calls follow the shape of the dose curve; as a rule, active = well fitted inhibition curve with a large enough effect; inconclusive = small, poorly fitted or top-dose-only effect; inactive = flat fitted curve, though single readings scatter. The entries come from a sample that favours actives as a whole.

Assay: Acumen qHTS Assay for Inhibitors of the mTORC1 Signaling Pathway in MEF (Tsc2-/-, p53-/-) Cells: Sytravon; also: nearly all actives have a fitted effect of over 50% in size;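 as to activity change, negative = inhibition: plate controls were DMSO for no effect and rapamycin for full effect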
Conditions: phospho-rpS6 immunofluorescence/PI, 24 h; series mostly up to 38.3 µM; activity change, negative = inhibition: at the top concentration
Text: NIH Molecular Libraries Probe Production Centers Network [MLPCN] NIH Chemical Genomics Center [NCGC] MLPCN Grant: NS059428-01 Assay Submitter (PI): Blenis, John; Hoffman, Greg; Harvard University NCGC Assay Overview: The mammalian target of rapamycin (mTOR) is an intracellular serine/threonine kinase Aberrant regulation of mTOR signaling plays a causative role in a number of human diseases, including cancer, benign tumors such as lymphangioleiomyomatosis (LAM) and Tuberous Sclerosis Complex (TSC), and metabolic diseases such as diabetes and obesity. This project aims to identify inhibitors of ribosomal protein S6 (rpS6) phosphorylation. The phosphorylation of rpS6 is a key event downstream of mTOR activation. The assay uses a phospho-specific antibody of phospho-rpS6 to detect inhibitors of mTOR activation. Mutations in the Tsc1 and Tsc2 genes are the underlying genetic lesions responsible for TSC, causing constitutive activation of the mTORC1 pathway and leading to profound effects on cell metabolism. Aberrant metabolism in cancer has recently received significant attention as a target to develop therapeutic agents in the treatment of cancer.1 As Tsc2-/- cells have lost the ability to respond to energy and growth factor deprivation, these cells are unable to properly down regulate cellular biosynthetic processes in response to metabolic stress, and are thus extremely sensitive to glucose deprivation-induced death.2 A central goal of this project is to explore the unique cell survival and metabolic properties of cells with Tsc1 or Tsc2 by screening for compounds that selectively target the Tsc2-/- MEFs by screening both Tsc2-/- and WT MEF cell lines. We hope to better understand these aspects of TSC physiology in order to exploit them for therapeutic benefit.
NCGC Acumen Assay Protocol Summary: For quantitative high throughput analysis of mTORC1 signaling, we developed a cell-based assay for immuno-fluorescence based detection of rpS6 phosphorylation on the Acumen Explorer that will be used a platform for the primary small molecule screen. Mouse embryonic fibroblasts (MEFs) are cultured in 1536-well plates using DMEM + 10% FBS. Twenty-four hrs after plating, test compounds (solubilized in DMSO) are delivered and incubated with the cells for 24 hrs at 37 degree Celsius. Following the incubation, media with compound is aspirated and the cells are fixed in 4% paraformaldehyde (PFA) containing PBS + 0.2% TX-100. Next, PFA is aspirated, cells are washed two times with PBS plus 0.2% TX-100 and the cells are blocked for 1 hr at room temperature (blocking buffer: LiCOR Blocking Buffer plus 0.2% TX-100). […] Cells are washed two times with PBS plus 0.2% TX-100, and stained with 10 uM propidium iodide (PI) for 20-25 minutes for cell number measurement (1:500 dilution of Hoescht staining is also added for IN Cell imaging). The plates are scanned on the Acumen Explorer laser scanning instrument (TTP Labtech) using the 488nm laser for simultaneous excitation of the Alexa-488 and PI. […] The normalized phospho-S6 staining is calculated as the ratio of the integrated Alexa 488 intensity divided by the integrated PI intensity for the single concentration rapamycin control (7.5 nM) and DMSO columns. […] Inhibition of the pathway is defined based on the normalized phospho-S6 intensity in rapamycin treated cells. Active cells are defined as those with a normalized phospho-S6 staining above this threshold, and each treatment is reported as the % positive cells in the well, where thresholds are defined by selecting wells with the highest and lowest signal and differentiating between the % non-active and % active populations. In addition to the pathway specific phospho-S6 endpoint, the number of PI stained cells from the Acumen is recorded as a measure of cell viability. The primary screen was performed with a MEF cell line in a defined genetic background, Tsc2-/-, p53-/- cell line stably transfected with an empty vector control (Tsc2-/- MEF).
Potency is read from the fitted curve at half-maximal effect.

Row | Structure (SMILES) | activity change, negative = inhibition | Potency
1 | Cc1ccc(CSc2oc(-c3cccs3)nc2S(=O)(=O)c2ccc(C)cc2)cc1 | 0% (inactive) | –
2 | Cc1ccc(Nc2nnc(-c3ccc(C)c(S(=O)(=O)N4CCCCC4)c3)c3ccccc23)cc1 | -1.69% (inactive) | –
3 | CCNS(=O)(=O)c1cc(-c2nnc(Nc3cccc(C(F)(F)F)c3)c3ccccc23)ccc1C | – | 18.5 µM (active)
4 | Clc1cccc(-n2ncc3c(NCCc4ccccc4)ncnc32)c1 | 3.04% (inactive) | –
5 | CCc1ccc(CNC(=O)C2CCN(c3nn4cc(-c5ccc(F)cc5)nc4s3)CC2)cc1 | 4.71% (inactive) | –
6 | CCOCCCNC(=O)c1cn(CC)c2ccc(S(=O)(=O)N3CCc4ccccc4C3)cc2c1=O | 0.725% (inactive) | –
7 | Cc1ccc(-c2nnc(Nc3cccc(Br)c3)c3ccccc23)cc1S(=O)(=O)NCC1CCCO1 (configuration not stated) | -0.426% (inactive) | –
8 | O=C(CCS(=O)(=O)c1ccccc1)N(Cc1cccnc1)c1nc2c(F)cccc2s1 | – | 3.69 µM (active)
9 | CCn1c(=O)c2cc(C(=O)NCCc3ccc(Cl)cc3)sc2c2ccccc21 | 1.55% (inactive) | –
10 | COc1ccc(C)cc1N(CC(=O)N1CCC(C)CC1)S(=O)(=O)c1ccc(C)cc1 | 2.44% (inactive) | –
11 | COc1ccc(NC(=O)C2CCCN(S(=O)(=O)c3c(C)[nH]c(=O)[nH]c3=O)C2)c(OC)c1 (configuration not stated) | -7.05% (inactive) | –
12 | CCCCN1CC(c2nc3ccccc3n2CCCCOc2ccc(C)cc2C)CC1=O (configuration not stated) | -0.108% (inactive) | –
13 | Oc1c(C(c2ccc(F)cc2)N2CCN(Cc3ccccc3)CC2)sc2nc(-c3ccco3)nn12 (configuration not stated) | 0.278% (inactive) | –
14 | CCc1ccc(C2CC(=O)c3c([nH]c(C(=O)OCc4ccc(C)cc4)c3C)C2)cc1 (configuration not stated) | -16.6% (inactive) | –
15 | COc1cccc(NC(=O)CN2C(=O)c3ccccc3Sc3ncccc32)c1 | -4.27% (inactive) | –
16 | Cc1ccc(N2CC(c3nnc(Cc4ccccc4Cl)o3)CC2=O)cc1 (configuration not stated) | 6.32% (inactive) | –
17 | CCOc1ccc(C2CC(=O)c3c([nH]c(C(=O)OCc4ccccc4)c3C)C2)cc1 (configuration not stated) | – | 4.14 µM (active)
18 | COc1cccc(CNC(=O)C2CCN(S(=O)(=O)c3ccc4c(ccn4C)c3)CC2)c1 | 0.037% (inactive) | –
19 | COc1ccc(-c2nnc(SCC(=O)Nc3ccccc3C)o2)cc1OC | 3.97% (inactive) | –
20 | CC(C)C12CN3CC(C(C)C)(CN(C1)C3c1ccc(OCc3ccccc3)cc1)C2=O (configuration not stated) | -2.1% (inactive) | –
21 | COc1ccccc1NC(=O)CCC(=O)N1CC(C)Oc2ccc(C)cc21 (configuration not stated) | -7.46% (inactive) | –
22 | CCOc1cc(C2C(C(=O)Nc3ccc(OC)cc3)=C(C)Nc3nc(SC)nn32)ccc1O (configuration not stated) | 1.6% (inactive) | –
23 | CCOc1ccc(N2CC(C)Cn3c2nc2c3c(=O)n(Cc3c(F)cccc3Cl)c(=O)n2C)cc1 (configuration not stated) | -8.65% (inactive) | –
24 | CCOc1ccc(CCNC(=O)c2ccc3c(c2)sc2nc(-c4ccc(F)cc4)cn23)cc1OCC | -3.54% (inactive) | –

Row | Structure (SMILES) | activity change, negative = inhibition | Potency
25 | COc1ccc(N2C(=O)CSC23C(=O)N(Cc2cccc(F)c2)c2ccccc23)cc1Cl (configuration not stated) | -3.26% (inactive) | –
26 | Cc1cc(NC(=O)CC(C)C)cc(-c2nc3ncccc3o2)c1O | 1.54% (inactive) | –
27 | COc1ccc(NC(=O)c2ccc3nc(C(C)C)oc3c2)cc1OC | -14.4% (inactive) | –
28 | CCN(C(=O)CSc1nnc(C)n2c1cc1occc12)c1ccccc1 | -2.15% (inactive) | –
29 | Cc1nn2c(=O)cc(COC(=O)c3cccc(NC(=O)COc4ccccc4Cl)c3)nc2s1 | 0% (inactive) | –
30 | COC(=O)c1cnn(-c2ccc(C(=O)Nc3ccc(OC(F)(F)F)cc3)cc2)c1N | -1.33% (inactive) | –
31 | COc1cccc(C(=O)NC2=NC(c3ccc(N(C)C)cc3)CC(=O)N2)c1 (configuration not stated) | 0.508% (inactive) | –
32 | CC1=C(c2ccc(F)cc2)S(=O)(=O)N=C1N1CCC(C(=O)NCCc2ccccc2C)CC1 | -5.5% (inactive) | –
33 | COc1ccc(C(F)(F)F)cc1NC(=O)c1sc2nc(-c3cccs3)ccc2c1N | – | 18.5 µM (active)
34 | COc1ccc(Cc2nc3ccc(C(=O)NCc4ccc(OC)cc4OC)cc3o2)cc1 | -0.814% (inactive) | –
35 | CCOc1ccc(-n2nc3ccc(NC(=O)c4ccc(OC)c(Cl)c4)cc3n2)cc1 | 2.46% (inactive) | –
36 | O=C1CN(C(=O)Nc2ccccc2C(F)(F)F)C(c2ccccc2)c2c(sc3c2CCCC3)N1 (configuration not stated) | 4.23% (inactive) | –
37 | COc1ccc(Br)cc1CNC(=O)c1cc(=O)[nH]c2ccc(S(=O)(=O)N3CCCC3)cc12 | 5.76% (inactive) | –
38 | CCc1cccc(NC(=O)c2cnc(N3CCOCC3)c3ccccc23)c1 | -16.5% (inactive) | –
39 | Cc1oc2ccc(O)c(CN3CCOCC3)c2c1C(=O)Nc1cccc(Cl)c1C | 7.39% (inactive) | –
40 | Clc1ccc(CSc2nncn3c2cc2occc23)cc1 | 0.254% (inactive) | –
41 | COc1ccc2c(Sc3ccc(C)cc3)c(C(=O)NC(C)c3ccccc3)[nH]c2c1 (configuration not stated) | -13.1% (inactive) | –
42 | CCn1cc(C(=O)NCc2ccccc2)c(=O)c2cc(S(=O)(=O)N3CCCCC3)ccc21 | -7.26% (inactive) | –
43 | Cc1cccc(N2CCN(C3=C(c4ccccc4)C(=O)c4ccccc43)CC2)c1C | -29.1% (inactive) | –
44 | COc1cccc(Nc2nc3ccccc3c3nncn23)c1 | -4.37% (inactive) | –
45 | CC(C)(C)c1ccc(OCC(=O)N2CCC(c3nc4ccccc4s3)CC2)cc1 | -9.26% (inactive) | –
46 | Cc1ccc(Cn2c(=O)n(-c3ccc(C)cc3)c(=O)c3c2c2cc(C)ccc2n3C)cc1 | -1.48% (inactive) | –
47 | N#C/C(=C\c1ccccc1F)c1nc2ccccc2c(=O)[nH]1 | 7.42% (inactive) | –
